Assay outcomes: PubChem, National Center for Advancing Translational Sciences (NCATS)
This is one part of a sample in which hits are shown more often than they occur.
Pf Dd2 inh = qHTS Primary assay for Inhibitors of Plasmodium falciparum Dd2 growth in vitro; P. falciparum Dd2 growth, SYBR Green, 72 h; Potency, µM (highest dose often 28.9 µM), inactives show top-dose activity, negative = inhibition, actives largely listed as inhibitors; 120,000 tested, 4.3% active; AID 1347417, 2020; active = well fitted inhibition curve with a large enough effect;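 also: plate controls were DMSO vehicle for no effect and reference drug for full effect; nearly all actives have a fitted effect of over 65% in size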
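Readout: SYBR Green fluorescence, 485 nm excitation, 535 nm emission, after ~16 h lysis at 37C. Before that, Dd2-infected red cells (2.5% hematocrit) grew 72 h with compound, 29 uM top final concentration.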
* hit, by the source's call; i = inactive; [ ] = another dose, or the depositor's remark. Potency is read from the fitted curve at half-maximal effect.

SMILES | Pf Dd2 inh
COc1cc2c(cc1OC1CCCC1)NC(=O)C21CCN(c2nc(C)cc(C)n2)CC1 | 11µM*
COc1ccc(Cn2c(C3CCN(C(=O)c4ccc(OC)cc4)CC3)n[nH]c2=O)cc1 | -23%
COc1ccccc1-c1ccc2ncc(Nc3ccc(C(N)=O)cc3)n2n1 | i
CC(C)CCN1CCC(N2CCN(C(=O)C3CC3)CC2)C1=O (stereo not given) | 12%
Cn1c(C(=O)NCC2CC2)nc2nc(-c3ccccc3)c(Cl)cc21 | -13%[44.1 µM]
CC(C)(C)c1ccc(-c2nc(SCCCOc3ccccc3)n3[nH]c(=O)cc3n2)cc1 | 10µM*
Cc1cccc(OCC(=O)N2CCC(n3cc(-c4nc(C5CC5)no4)nn3)C2)c1 (stereo not given) | -3%
COC1CCOC2(CCN(C(=O)c3ccc4ccccc4n3)CC2)C1 (stereo not given) | 11%
O=C(COc1ccc(Cl)cc1Cl)Nc1cccc2cccnc12 | 11%
COc1ccc(-n2nc(C3CCN(C(=O)c4ccccc4Cl)CC3)[nH]c2=O)cc1 | i
O=C(c1ccncc1)N1CC[C@H]2COC(=O)N2c2cc(F)ccc2C1 | 18%[44.1 µM]
O=C(C[C@@H]1O[C@H](CNC(=O)c2cccc(F)c2)[C@@H](O)[C@H]1O)Nc1ccccc1 | -18%[44.1 µM]
O=C(N[C@@H]1CN(c2ccncn2)C[C@H]1CO)c1ccc(Cl)cc1 | 17%
CCOC(=O)C[C@@H]1C[C@@H](C(C)C)[C@H](CNS(=O)(=O)c2ccc(NC(C)=O)cc2)C=C1C | -3%
O=S(=O)(c1ccc(Br)cc1)N1CCC(n2cnnc2C2CC2)CC1 | 0%
COc1ccc(-c2cc([C@H]3CN4CC[C@H]3C[C@@H]4CNC(=O)c3ccco3)n(C)n2)cc1OC | i
O=C(NCCc1csc(-c2ccncc2)n1)C1CNCCO1 (stereo not given) | -5%
COCCN1CCC(N2CCN(S(=O)(=O)c3ccc(F)cc3F)CC2)C1=O (stereo not given) | 21%
Cc1ccc(C)c(N2CCN(S(=O)(=O)c3cc(Br)cc4c3N(C(=O)C3CC3)CC4)CC2)c1 | 49%
O=C1N[C@H](CC(=O)N2CCN(c3ccc(F)cc3)CC2)C(=O)Nc2ccccc21 | -5%
O=C(c1ccc2nccn2c1)N1CCC(C(O)CCc2ccccc2)CC1 (stereo not given) | -24%
COc1ccc(CC(=O)N2Cc3ccccc3CC23CCCN(C(=O)CCCN)C3)cc1 (stereo not given) | 14%
O=C1CCN(Cc2cccnc2)CCCC(C(=O)NC2CCCC2)CCN1 (stereo not given) | -3%
O=C(Nc1ccc(Br)cc1F)c1cc(S(=O)(=O)NC2CCCCC2)ccc1F | -15%
CNc1ncccc1C(=O)N1CCC(O)(c2ccc(C)cn2)CC1 | -4%
SMILES | Pf Dd2 inh
CC(C)CNC(=O)N1CC(Oc2ccccc2-c2nc(-c3ccccc3)no2)C1 | -26%
O=C(Nc1cccc(C(F)(F)F)c1)N[C@@H]1C[C@H](CO)[C@@H](O)[C@H]1O | -15%[44.1 µM]
COc1cccc(N2CCN(C(=O)C3CCCN(Cc4cccnc4)CCC(=O)NCC3)CC2)c1 (stereo not given) | 4µM*
CC(C)n1cc(C(=O)N2C[C@@H](CN3CCOCC3)[C@@H](CO)C2)cn1 | -8%
CC(C)N1C(=O)C2(CCCC2)C1C(=O)NCc1nc2ccccc2n1C (stereo not given) | -17%
Cc1nc(-c2ccc(OC3CCN(C(=O)NC(C)C)C3)cc2)no1 (stereo not given) | 29%[5.79 µM]
O=C(c1ccccn1)N1CCC(N(Cc2cccnc2)C2CCOCC2)CC1 | i
N#Cc1ccc(S(=O)(=O)N2CCC(C3CCNC3)CC2)cc1 (stereo not given) | 6%
Fc1ccc(CN2CCNc3cnc(-c4ccccc4)cc3C2)cc1F | i
COc1ccc(-c2cc([C@H]3CN4CC[C@H]3C[C@@H]4CNC(=O)NCc3ccccc3)n(C)n2)cc1 | -13%
O=C(Nc1ccc(Br)cc1)c1ccc(Br)c(S(=O)(=O)N2CCCCC2)c1 | -6%
CCOc1ccccc1NC(=O)Cn1c(-c2ccccc2)nc(C)cc1=O | 1.6µM*
O=C(CCC[C@@H]1[C@H]2CCCN3CCC[C@@H](CN1Cc1cccnc1)[C@@H]23)N1CCN(C2CCCC2)CC1 | -20%
Cc1cc(N)c(-n2cc3c(c2-c2ccc(Br)cc2)c(=O)n(C)c(=O)n3C)cc1C | -18%
COc1ccc(C(=O)NCC(=O)N2CCCCCCNC(=O)CC2c2ccccc2)c(OC)n1 (stereo not given) | 8.9µM*
O=C(Nc1ccc(Br)cc1)c1ccc(F)c(S(=O)(=O)NC2CCCCCC2)c1 | 1.3µM*
COc1ccc(CN2CCCCC23Cc2ccccc2CN(C(=O)CCC(=O)O)C3)cc1 (stereo not given) | -22%
COc1ccc(-c2[nH]ncc2CN2CCCCCNC(=O)[C@@H]3CCC[C@@H]32)cc1 | i
Cc1ccc(C)c(CN2C(=O)c3ccccc3S(=O)(=O)c3ccc(C(=O)NCc4ccccc4)cc32)c1 | 7.1µM*
COc1ccc(OCC(=O)NC2CCN(c3cc(-c4ccccc4)[nH]n3)CC2)cc1 | i
CCCCN1C(=O)C(O)(c2c(C)[nH]c3ccccc23)c2ccccc21 (stereo not given) | -9%
O=C1CCN(Cc2ccncc2)CCCC(C(=O)NCc2cccnc2)CCN1 (stereo not given) | 27%
CCOc1ccc(-c2nnc(SCC(=O)c3ccc(Br)cc3)n2-c2ccccc2)cc1 | i
O=C(CCS(=O)(=O)c1cc(Br)cc2c1N(C(=O)C1CC1)CC2)N1CCN(c2ccc(F)cc2)CC1 | 7.9µM*
CC[C@H]1CN2CC[C@H]1C[C@@H]2CNS(=O)(=O)c1ccccc1 | i
SMILES | Pf Dd2 inh
CCc1ccc(C(=O)c2cn(CC(=O)Nc3cc(OC)ccc3OC)c3ccc(C)cc3c2=O)cc1 | 10µM*
COC(=O)c1ccc(Cn2nnc3c(=O)[nH]c(C4CCCN(S(=O)(=O)c5ccccc5Cl)C4)nc32)cc1 (stereo not given) | 7.9µM*
Cc1cc(C)nc(SCc2ccc(C(=O)N3CC[C@@](C)(O)[C@@H](O)C3)o2)n1 | i
CC(C)CN1C(=O)CCc2cc(NC(=O)c3ccc(N(C)C)cc3)ccc21 | -25%
CCN(CC)c1ccc2cc(-c3nnc(-c4cccc(Cl)c4)o3)c(=O)oc2c1 | -2%
Cc1nc(-c2ccco2)cc([C@H]2CN3CC[C@H]2C[C@@H]3CNCc2ccccc2)n1 | 1.1µM*
CC1(C)CN(C(=O)c2cccc(-c3ncc[nH]3)c2)CC1(C)O (stereo not given) | -6%
CCOc1ccc(C2=C(C(C)=O)Sc3nnc(C)n3N2C(C)=O)cc1 | 1.1µM*
COc1ccccc1CN1CCOc2cc([S+](=O)([O-])N(C)C)ccc2C1 | i
O=C(C1CCCC1)N1CCC(CCOc2ccccc2F)C1 (stereo not given) | i
COc1ccc(N2CCN(C(=O)CSc3nc(-c4ccc(C(C)C)cc4)no3)CC2)cc1 | 0.28µM*
CCc1nnc2ccc(NC(C)C)nn12 | 2%
COc1cc(OC)c(NC(=O)c2cnn(-c3cccc(Cl)c3C)c2C2CCN(C(=O)OC(C)(C)C)CC2)cc1Cl | 3.5µM*
CC(C)c1ccc(S(=O)(=O)N2CCC(Oc3ncccc3C(=O)N(C)C)C2)cc1 (stereo not given) | i
CCc1c(C)c2ccc(O)c(CN3CCN(c4ccccc4)CC3)c2oc1=O | 1.3µM*
